Our source for the Potency values is PubChem BioAssay (Tox21).

“And” between values parts separate entries of the source, which are not always exact repeats. Identical values can stand only once. Results filed as inconclusive are left out. The source holds several records for some structures; these can differ, active in one and inactive in another. The source made the active and inactive calls. Unless noted, the call rests on the fitted dose curve; in most records, active means well fitted curve in the direction sought with a large enough effect in the repeat runs; inconclusive means weak or mixed curves; inactive means no such curve, though single readings can be large; an effect the other way counts as inactive or inconclusive.

Assay [1] addresses Acetylcholinesterase (Homo sapiens) (UniProt P22303). Put plainly: Acetylcholinesterase (AChE) small molecule antagonists: colormetric cell-based qHTS assay (AID 1347395; calls by dose curve; further: nearly all actives have a fitted effect of over 30% in size). An outline of the steps:
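AChE inhibition read colorimetrically via DTNB–thiocholine in SH-SY5Y cells. Compound 30 min, substrate 90 min, both 37 C.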

For assay [2] the target is unchanged. Put plainly: Acetylcholinesterase (AChE) small molecule antagonists: enzyme-based qHTS assay (AID 1347397; calls by dose curve; further: nearly all actives have a fitted effect of over 55% in size). The conditions noted are these: Potency: AChE enzyme activity inhibition. In a few lines: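 Recombinant human AChE, dispensed at 50 mU/mL, was preincubated with Tox21 10K compounds or DMSO vehicle for 30 min at room temperature. DTNB plus acetylthiocholine was then added, and thiocholine was measured colorimetrically after a further 10 min.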
For orientation: qHTS replaces the single test concentration by a dilution series.

The target is the same in assay [3]. Put plainly: Acetylcholinesterase (AChE) small molecule antagonists: fluorescence cell-based qHTS assay (AID 1347398; calls by dose curve; further: nearly all actives have a fitted effect of over 50% in size). The conditions noted are these: Potency: AChE activity. In a few lines:
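Human SH-SY5Y cells were plated overnight at 37 C, exposed to compound for 30 min at 37 C, 5% CO2, then given acetylthiocholine plus Thiolite Green for 40 min at room temperature; thiocholine fluorescence (Ex/Em 490/520 nm) reports endogenous AChE activity.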

Assay [4] shares this target. Put plainly: Acetylcholinesterase (AChE) small molecule antagonists: enzyme-based qHTS assay with human liver microsomes (AID 1347399; calls by dose curve; further: nearly all actives have a fitted effect of over 60% in size). The conditions noted are these: Potency: qHTS inhibition. In a few lines:
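Recombinant human AChE (50 mU/mL in the enzyme mix) and human liver microsomes (0.25 mg/mL final) were preincubated with compound and NADPH (0.25 mg/mL final) for 30 min at 37 C. Acetylthiocholine/DTNB was then added; thiocholine was read colorimetrically after 10 min at room temperature.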

Assay [5] has as its target Cytochrome P450 2D6 (Homo sapiens) (UniProt P10635). Put plainly: Cytochrome P450 Family 2 Subfamily D Member 6 (CYP2D6) small molecule antagonists: luciferase reporter qHTS assay (AID 1671196). Further: nearly all actives have a fitted effect of over 50% in size. Further: potency means the concentration at half of the fitted maximal effect. An outline of the steps: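 Cell-free P450-Glo system: CYP2D6 with proluciferin substrate was pre-incubated with compound for 10 min, then reacted with NADPH regeneration for 1 h at room temperature. Luciferin product was detected after 20 min, and data were reported as relative luminescence units.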
For orientation: Reporter assays use an easily measured gene product as a stand-in for the process of interest.

Assay [6] concerns the target Cytochrome P450 2C19 (Homo sapiens) (UniProt P33261). Put plainly: Cytochrome P450 Family 2 Subfamily C Member 19 (CYP2C19) small molecule antagonists: luciferase reporter qHTS assay (AID 1671197). Further: nearly all actives have a fitted effect of over 65% in size. Further: potency means the concentration at half of the fitted maximal effect. In a few lines: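 Inhibition of CYP2C19 was scored from loss of luminescence in a P450-Glo proluciferin substrate assay, NADPH-started and run 1 h at 37C, with ketoconazole as positive control.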

Assay [7] concerns the target Cytochrome P450 2C9 (Homo sapiens) (UniProt P11712). Put plainly: Cytochrome P450 Family 2 Subfamily C Member 9 (CYP2C9) small molecule antagonists: luciferase reporter qHTS assay (AID 1671198). Further: nearly all actives have a fitted effect of over 50% in size. Further: potency means the concentration at half of the fitted maximal effect. In a few lines: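 CYP2C9 activity was measured with a P450-Glo proluciferin substrate. Enzyme–substrate mix was held with compound for 10 min at room temperature, then NADPH regeneration solution was added for 1 h at 37C. Luciferin product was read as luminescence.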

In assay [8] the target is Voltage-gated inwardly rectifying potassium channel KCNH2 (Homo sapiens) (UniProt Q12809). Put plainly: Human Ether-a-go-go-Related Gene (hERG) channel small molecule antagonists: fluorescence cell-based qHTS assay (AID 1671200). Further: nearly all actives have a fitted effect of over 50% in size. Further: potency means the concentration at half of the fitted maximal effect. An outline of the steps:
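Kinetic two-minute fluorescence traces, sampled at 1 s, were collected following thallium stimulus of U2OS cells (1000 per well) that had been cultured overnight at 37 C and loaded with FluxOR II.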
On the technique in general: The hERG channel carries a current that helps repolarise heart muscle cells.

In assay [9] the target is Cytochrome P450 3A4 (Homo sapiens) (UniProt P08684). Put plainly: Cytochrome P450 Family 3 Subfamily A Member 4 (CYP3A4) small molecule antagonists: luciferase reporter qHTS assay (AID 1671201). Further: nearly all actives have a fitted effect of over 50% in size. Further: potency means the concentration at half of the fitted maximal effect. In a few lines:
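Proluciferin-to-luciferin conversion by CYP3A4, NADPH-regenerated, 1 h RT; luminescence read as RLU. Ketoconazole as control.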

In assay [10] the target is Cytochrome P450 1A2 (Homo sapiens) (UniProt P05177). Put plainly: Cytochrome P450 Family 1 Subfamily A Member 2 (CYP1A2) small molecule antagonists: luciferase reporter qHTS assay (AID 1671199). Further: nearly all actives have a fitted effect of over 50% in size. Further: potency means the concentration at half of the fitted maximal effect. In a few lines: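 P450-Glo CYP1A2 enzyme–proluciferin substrate mix with compound 10 min at room temperature, then NADPH regeneration 1 h at room temperature. Luciferin detection reagent added, luminescence read after 20 min; furafylline positive control.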
Chain of Cytochrome P450 1A2 (Homo sapiens) (P05177 whole entry, looked up): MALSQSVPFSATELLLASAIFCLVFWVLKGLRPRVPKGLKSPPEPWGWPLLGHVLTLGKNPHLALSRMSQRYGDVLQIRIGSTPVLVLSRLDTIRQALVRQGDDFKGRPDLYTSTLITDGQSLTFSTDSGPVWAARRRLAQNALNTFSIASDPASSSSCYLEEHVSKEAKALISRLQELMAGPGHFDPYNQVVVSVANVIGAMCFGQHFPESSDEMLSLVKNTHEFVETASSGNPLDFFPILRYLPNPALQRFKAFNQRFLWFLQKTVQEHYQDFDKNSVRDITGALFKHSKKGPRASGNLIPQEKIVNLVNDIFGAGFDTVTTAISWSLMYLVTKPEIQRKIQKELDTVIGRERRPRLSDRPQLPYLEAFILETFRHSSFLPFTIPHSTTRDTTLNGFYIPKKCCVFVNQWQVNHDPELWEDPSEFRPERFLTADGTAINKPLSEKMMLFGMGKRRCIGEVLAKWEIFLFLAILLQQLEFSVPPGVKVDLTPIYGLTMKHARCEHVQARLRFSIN

Chain of Cytochrome P450 2C19 (Homo sapiens) (P33261 whole entry, looked up): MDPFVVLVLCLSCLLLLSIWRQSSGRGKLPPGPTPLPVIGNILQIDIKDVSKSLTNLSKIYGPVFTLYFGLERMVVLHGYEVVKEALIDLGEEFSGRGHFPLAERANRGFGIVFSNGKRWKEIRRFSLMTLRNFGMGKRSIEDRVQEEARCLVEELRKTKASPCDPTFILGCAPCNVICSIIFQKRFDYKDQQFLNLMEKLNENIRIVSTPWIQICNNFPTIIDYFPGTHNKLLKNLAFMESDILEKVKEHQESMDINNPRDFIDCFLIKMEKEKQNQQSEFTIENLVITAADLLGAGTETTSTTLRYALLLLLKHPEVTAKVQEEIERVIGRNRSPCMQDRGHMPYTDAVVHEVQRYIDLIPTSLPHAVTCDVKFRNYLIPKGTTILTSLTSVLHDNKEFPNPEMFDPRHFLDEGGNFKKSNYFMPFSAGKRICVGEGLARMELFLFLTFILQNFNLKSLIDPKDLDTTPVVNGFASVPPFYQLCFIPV
Chain of Acetylcholinesterase (Homo sapiens) (P22303 whole entry, looked up): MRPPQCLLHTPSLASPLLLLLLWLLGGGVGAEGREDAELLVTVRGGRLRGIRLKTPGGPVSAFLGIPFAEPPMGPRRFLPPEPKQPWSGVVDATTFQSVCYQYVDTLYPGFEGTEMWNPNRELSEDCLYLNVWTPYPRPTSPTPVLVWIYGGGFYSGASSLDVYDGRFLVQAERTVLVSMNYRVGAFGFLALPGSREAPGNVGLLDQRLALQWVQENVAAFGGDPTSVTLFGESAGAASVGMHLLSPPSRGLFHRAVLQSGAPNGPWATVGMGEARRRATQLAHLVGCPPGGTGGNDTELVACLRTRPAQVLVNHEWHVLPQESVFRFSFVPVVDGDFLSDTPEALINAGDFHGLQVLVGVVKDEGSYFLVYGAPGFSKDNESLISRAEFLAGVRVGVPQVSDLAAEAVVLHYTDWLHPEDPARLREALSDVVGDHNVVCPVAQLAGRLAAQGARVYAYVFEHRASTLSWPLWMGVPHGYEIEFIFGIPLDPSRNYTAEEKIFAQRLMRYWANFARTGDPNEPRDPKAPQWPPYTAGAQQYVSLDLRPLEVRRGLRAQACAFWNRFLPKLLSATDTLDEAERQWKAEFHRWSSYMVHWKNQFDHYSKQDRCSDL
Chain of Voltage-gated inwardly rectifying potassium channel KCNH2 (Homo sapiens) (Q12809 whole entry, looked up): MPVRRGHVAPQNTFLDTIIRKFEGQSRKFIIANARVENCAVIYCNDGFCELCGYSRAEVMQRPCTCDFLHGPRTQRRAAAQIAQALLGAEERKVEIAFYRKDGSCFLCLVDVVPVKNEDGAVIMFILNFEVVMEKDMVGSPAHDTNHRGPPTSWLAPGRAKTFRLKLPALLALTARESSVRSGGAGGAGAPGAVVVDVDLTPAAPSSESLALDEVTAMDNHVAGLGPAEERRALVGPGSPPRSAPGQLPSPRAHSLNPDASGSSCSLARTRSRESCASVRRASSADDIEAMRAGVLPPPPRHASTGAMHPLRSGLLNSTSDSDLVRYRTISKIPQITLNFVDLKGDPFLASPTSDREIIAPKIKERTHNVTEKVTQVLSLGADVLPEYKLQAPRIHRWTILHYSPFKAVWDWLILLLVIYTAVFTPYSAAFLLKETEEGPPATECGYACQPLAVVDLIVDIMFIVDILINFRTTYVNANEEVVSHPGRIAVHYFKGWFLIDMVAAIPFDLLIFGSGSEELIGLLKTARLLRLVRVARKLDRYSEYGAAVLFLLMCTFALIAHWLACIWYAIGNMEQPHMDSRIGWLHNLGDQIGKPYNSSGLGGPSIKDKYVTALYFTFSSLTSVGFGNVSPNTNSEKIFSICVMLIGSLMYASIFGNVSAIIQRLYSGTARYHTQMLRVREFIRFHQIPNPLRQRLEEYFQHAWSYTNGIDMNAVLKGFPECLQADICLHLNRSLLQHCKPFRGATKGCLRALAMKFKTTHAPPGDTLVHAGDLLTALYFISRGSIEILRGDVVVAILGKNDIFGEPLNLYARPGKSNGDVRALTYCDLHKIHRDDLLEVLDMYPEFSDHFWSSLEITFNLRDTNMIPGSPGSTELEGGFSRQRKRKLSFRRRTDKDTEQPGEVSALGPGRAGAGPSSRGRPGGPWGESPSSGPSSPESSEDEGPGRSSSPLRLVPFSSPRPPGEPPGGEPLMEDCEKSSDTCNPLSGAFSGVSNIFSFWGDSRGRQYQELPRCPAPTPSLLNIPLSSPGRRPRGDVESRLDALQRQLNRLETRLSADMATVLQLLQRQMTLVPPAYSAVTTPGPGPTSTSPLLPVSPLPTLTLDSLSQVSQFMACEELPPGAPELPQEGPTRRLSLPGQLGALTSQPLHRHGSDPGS
Chain of Cytochrome P450 2D6 (Homo sapiens) (P10635 whole entry, looked up): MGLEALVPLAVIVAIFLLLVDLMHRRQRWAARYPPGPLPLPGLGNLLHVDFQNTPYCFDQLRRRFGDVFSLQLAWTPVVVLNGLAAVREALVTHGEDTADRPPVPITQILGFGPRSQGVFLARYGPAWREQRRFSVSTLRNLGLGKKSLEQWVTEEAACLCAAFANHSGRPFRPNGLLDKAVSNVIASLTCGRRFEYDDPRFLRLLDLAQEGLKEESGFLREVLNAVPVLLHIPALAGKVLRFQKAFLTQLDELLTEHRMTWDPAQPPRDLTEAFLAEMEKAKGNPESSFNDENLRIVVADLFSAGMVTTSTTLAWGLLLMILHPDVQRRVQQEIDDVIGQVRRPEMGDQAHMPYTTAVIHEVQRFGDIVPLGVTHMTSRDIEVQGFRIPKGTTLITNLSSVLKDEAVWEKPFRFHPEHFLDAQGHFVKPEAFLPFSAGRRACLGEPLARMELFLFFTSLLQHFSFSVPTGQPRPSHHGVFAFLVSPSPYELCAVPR
Chain of Cytochrome P450 3A4 (Homo sapiens) (P08684 whole entry, looked up): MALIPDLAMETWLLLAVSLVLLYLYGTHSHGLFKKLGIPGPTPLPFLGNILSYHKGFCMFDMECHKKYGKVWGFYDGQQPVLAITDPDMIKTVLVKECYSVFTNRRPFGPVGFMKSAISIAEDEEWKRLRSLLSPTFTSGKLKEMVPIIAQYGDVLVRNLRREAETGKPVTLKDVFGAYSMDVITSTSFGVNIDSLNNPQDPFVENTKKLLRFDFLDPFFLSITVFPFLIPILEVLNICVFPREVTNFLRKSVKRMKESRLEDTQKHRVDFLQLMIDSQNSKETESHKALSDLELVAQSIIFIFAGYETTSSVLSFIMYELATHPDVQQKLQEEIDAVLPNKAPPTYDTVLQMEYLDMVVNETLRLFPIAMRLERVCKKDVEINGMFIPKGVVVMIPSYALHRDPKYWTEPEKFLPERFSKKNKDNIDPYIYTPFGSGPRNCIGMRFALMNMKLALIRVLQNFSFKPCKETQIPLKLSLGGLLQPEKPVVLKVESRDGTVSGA
Chain of Cytochrome P450 2C9 (Homo sapiens) (P11712 whole entry, looked up): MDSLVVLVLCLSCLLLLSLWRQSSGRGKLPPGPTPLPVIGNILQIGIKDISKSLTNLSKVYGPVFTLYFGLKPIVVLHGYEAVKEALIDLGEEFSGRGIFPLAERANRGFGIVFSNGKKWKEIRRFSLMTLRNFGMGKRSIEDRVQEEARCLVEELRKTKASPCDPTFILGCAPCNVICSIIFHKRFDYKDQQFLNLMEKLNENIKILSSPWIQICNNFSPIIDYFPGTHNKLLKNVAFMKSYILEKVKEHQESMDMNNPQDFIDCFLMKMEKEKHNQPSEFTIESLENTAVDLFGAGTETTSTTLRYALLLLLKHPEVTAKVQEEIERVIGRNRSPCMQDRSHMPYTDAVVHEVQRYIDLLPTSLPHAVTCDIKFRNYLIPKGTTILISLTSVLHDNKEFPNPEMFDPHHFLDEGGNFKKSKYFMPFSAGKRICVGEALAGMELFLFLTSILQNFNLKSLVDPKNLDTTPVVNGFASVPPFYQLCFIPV

As for `Nc1ccc(Cl)c(Cl)c1`, the Potency entry in assay [1], in assay [2], in [3], in assay [4], in [5] and in assay [6] was “inactive” throughout. The Potency entry in assay [8] was “inactive”. Besides, the Potency in [7] was 36.4 µM (active) and 35.6 µM (active); in assay [9], 32.5 µM (active).
As to `N#CC(Br)Br`, the Potency result in assay [1], in [2], in [3], in assay [4], in assay [6] and in assay [7] was “inactive” each time. Also, the Potency result in [8] and in [9] was “inactive” in each case. Moreover, in [5], the Potency was 31.5 µM (active) and inactive.
Take `CCOc1cc(Oc2ccc(C(F)(F)F)cc2Cl)ccc1[N+](=O)[O-]`: the Potency result in assay [1], in assay [2], in assay [3], in [4], in assay [8] and in [9] was “inactive” in each case. In addition, the Potency in assay [5] is 2.27 µM (active) and 5.64 µM (active); in assay [6], 5.7 µM (active) and 7.1 µM (active); in assay [7], 4.53 µM (active) and 6.33 µM (active); in assay [10], 20 µM (active).
Consider `O=C(O)C(F)(F)C(F)(F)C(F)(F)C(F)(F)C(F)(F)C(F)(F)C(F)(F)F`, for which the Potency entry in assay [1], in [2], in assay [3], in [4], in [5] and in [10] was “inactive” throughout. For the same compound, the Potency entry in assay [8] and in assay [9] was “inactive” throughout. For the same compound, the Potency in [6] is 79.6 µM (active) and inactive; in [7], 1.78 µM (active) and 2.51 µM (active).
On to `N#CCCCl`, for which the Potency entry in [1], in [2], in assay [3], in assay [4], in [5] and in [7] was “inactive” in each case. In addition, the Potency entry in assay [8] and in assay [9] was “inactive” throughout. Also, the Potency in [6] is 77.7 µM (active) and inactive.
Turning to `C=C(C)[C@H]1Cc2c(ccc3c2O[C@@H]2COc4cc(OC)c(OC)cc4[C@@H]2C3=O)O1`, the Potency entry in [1], in assay [2], in assay [3], in assay [4] and in assay [8] was “inactive” in each case. Also, the Potency result is “inactive and 38.9 µM (active)” in [5]; 5.09 µM (active) and 6.33 µM (active) and 9.77 µM (active) in assay [7].
`CCN(CC)C(=O)/C(Cl)=C(\C)OP(=O)(OC)OC`: the Potency entry in assay [2], in [4], in assay [5], in assay [6], in assay [7] and in assay [8] was “inactive” in each case. In addition, in assay [9], the Potency result was “inactive”.
For the compound `c1ccc(P(c2ccccc2)c2ccccc2)cc1`, the Potency result in assay [1], in [2], in assay [3], in assay [4], in [10] and in [9] was “inactive” throughout. Also, the Potency in assay [6] is 10.2 µM (active) and 7.1 µM (active); in assay [7], 12.9 µM (active) and 7.96 µM (active).
For the compound `O=c1oc2ccccc2c(O)c1C(CC(O)c1ccc(-c2ccc(Br)cc2)cc1)c1ccccc1` (configuration not stated), the Potency result in assay [1], in assay [2], in assay [3], in [4], in assay [5] and in [10] was “inactive” each time. In addition, the Potency entry in assay [8] was “inactive”. The Potency in assay [7] is 3.37 µM (active) and 3.47 µM (active).
Regarding `C1=Cc2cccc3cccc1c23`, the Potency result in [1], in [2], in assay [3], in [4], in [5] and in [7] was “inactive” in each case. For the same compound, the Potency entry in [8] and in assay [9] was “inactive” throughout. In addition, the Potency in assay [10] was 31.2 µM (active) and 25.2 µM (active).
In the case of `Nc1ccc(-c2ccc(N)c(N)c2)cc1N`, the Potency in assay [5] was 28.2 µM (active); in assay [6], 19.9 µM (active) and 3.56 µM (active); in [7], 17.8 µM (active) and 2.83 µM (active); in assay [10], 35.5 µM (active); in assay [9], 5.01 µM (active) and 2.83 µM (active). For the same compound, the Potency result in assay [8] was “inactive”.
Take `O=[N+]([O-])c1cccc2ccccc12`: the Potency result in assay [1], in assay [2], in assay [3], in assay [4], in assay [5] and in assay [6] was “inactive” throughout. For the same compound, the Potency entry in assay [7], in [8] and in assay [9] was “inactive” throughout.
Consider `NNC(N)=S`, for which the Potency result in [1], in assay [2], in assay [3], in assay [4], in [5] and in [8] was “inactive” in each case. For the same compound, the Potency result in assay [9] is “inactive”. In assay [6], the Potency was 73.8 µM (active).
Regarding `CCCCNC(=O)n1c(NC(=O)OC)nc2ccccc21`, the Potency result in [1], in assay [2], in assay [3], in assay [4], in assay [5] and in assay [8] was “inactive” throughout. Moreover, in assay [9], the Potency entry was “inactive”. Also, the Potency in [6] is 79.3 µM (active); in assay [10], 25.1 µM (active) and 28.3 µM (active).
Turning to `CCCCC(CC)COC(=O)c1ccc(C(=O)OCC(CC)CCCC)c(C(=O)OCC(CC)CCCC)c1` (configuration not stated), the Potency result in assay [1], in assay [2], in assay [3], in assay [4], in assay [5] and in assay [6] was “inactive” in each case. Besides, the Potency result in assay [7], in [8] and in assay [9] was “inactive” throughout.
As for `S=C1NCCN1`, the Potency result in [8] is “inactive”.
On the same count and under the same terms, the value for `C[C@]12CCC(=O)C[C@@H]1CC[C@@H]1[C@@H]2CC[C@]2(C)[C@@H](O)CC[C@@H]12` was 21.6 µM (active).
On to `c1ccc(-c2cccc(-c3ccccc3)c2)cc1`, for which the Potency entry in assay [1], in [2], in assay [3], in assay [4], in [5] and in assay [8] was “inactive” throughout. Moreover, in [9], the Potency result was “inactive”. Moreover, the Potency was 20.2 µM (active) and 8.94 µM (active) in assay [6]; 28.6 µM (active) and 31.7 µM (active) in assay [7].
As to `Oc1cc(Cl)ccc1Oc1ccc(Cl)cc1Cl`, the Potency entry in assay [1], in [2], in assay [4], in assay [5], in assay [8] and in [9] was “inactive” throughout. Moreover, in [6], the Potency was 459 nM (active) and 389 nM (active).
With `CCCCOCCOP(=O)(OCCOCCCC)OCCOCCCC`, the Potency entry in assay [1], in [2], in [3], in assay [4] and in assay [8] was “inactive” in each case. The Potency in [6] is 7.98 µM (active) and 8.94 µM (active); in assay [7], 8.95 µM (active) and 15.9 µM (active); in [9], 8.95 µM (active) and 15.9 µM (active).
In the case of `Nc1ccc(Cl)cc1N`, the Potency entry in assay [1], in [2], in assay [3], in assay [4] and in assay [8] was “inactive” in each case. The Potency in assay [5] was 32.6 µM (active); in [6], 20.8 µM (active) and 7.1 µM (active); in [7], 32.6 µM (active); in assay [9] it was 26.2 µM (active) and 5.64 µM (active).
